# Reference: ChEMBL document CHEMBL3988442, “University of Dundee, Small-Polar-MMV Screening Library” (2021)
# For part of these data: Potency and affinity values are given separately.
# Tests used:
# [1] = biological target: T1, Methionyl-tRNA synthetase, putative (Leishmania donovani (strain BPK282A1)) (UniProt E9BF75); experiment: Leishmania donovani Methionine tRNA synthetase (LdMetRS):v7. Dose response assay; format: functional; parameters: conc 80 nM, time 150 minutes
# T1 sequence (whole entry): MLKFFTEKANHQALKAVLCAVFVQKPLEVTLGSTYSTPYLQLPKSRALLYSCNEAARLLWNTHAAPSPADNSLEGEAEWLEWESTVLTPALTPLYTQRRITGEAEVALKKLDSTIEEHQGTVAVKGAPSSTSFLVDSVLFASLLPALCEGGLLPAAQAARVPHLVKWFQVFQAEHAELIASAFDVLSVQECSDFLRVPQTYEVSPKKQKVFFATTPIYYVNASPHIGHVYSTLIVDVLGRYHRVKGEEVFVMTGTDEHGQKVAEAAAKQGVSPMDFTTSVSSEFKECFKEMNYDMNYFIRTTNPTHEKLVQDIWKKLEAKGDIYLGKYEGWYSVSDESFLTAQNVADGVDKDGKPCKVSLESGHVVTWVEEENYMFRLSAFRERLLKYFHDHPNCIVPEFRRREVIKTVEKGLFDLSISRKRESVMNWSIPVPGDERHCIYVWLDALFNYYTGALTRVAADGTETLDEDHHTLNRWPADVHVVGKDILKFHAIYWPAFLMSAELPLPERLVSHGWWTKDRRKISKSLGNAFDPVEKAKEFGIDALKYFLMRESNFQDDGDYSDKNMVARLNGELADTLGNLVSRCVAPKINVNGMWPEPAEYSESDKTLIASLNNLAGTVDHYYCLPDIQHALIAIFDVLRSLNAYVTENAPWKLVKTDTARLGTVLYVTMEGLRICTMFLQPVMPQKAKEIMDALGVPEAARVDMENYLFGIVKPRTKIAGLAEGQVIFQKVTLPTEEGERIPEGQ
# [2] = biological target: Protein translocase subunit SecA (Escherichia coli (strain K12)) (UniProt P10408); experiment: Assay to Identify E. coli SecA ATPase Inhibitors; format: functional; parameters: scale not given: direction of the effect not stated beside the values; details: 30 µM
# [3] = biological target: T2, Ubiquitin-activating enzyme e1, putative (Leishmania donovani (strain BPK282A1)) (UniProt E9BSI1); experiment: Leishmania donovani Ubiquitin Activating Enzyme (LdE1); format: functional; parameters: scale not given: direction of the effect not stated beside the values; details: 30 µM
# T2 sequence (whole entry): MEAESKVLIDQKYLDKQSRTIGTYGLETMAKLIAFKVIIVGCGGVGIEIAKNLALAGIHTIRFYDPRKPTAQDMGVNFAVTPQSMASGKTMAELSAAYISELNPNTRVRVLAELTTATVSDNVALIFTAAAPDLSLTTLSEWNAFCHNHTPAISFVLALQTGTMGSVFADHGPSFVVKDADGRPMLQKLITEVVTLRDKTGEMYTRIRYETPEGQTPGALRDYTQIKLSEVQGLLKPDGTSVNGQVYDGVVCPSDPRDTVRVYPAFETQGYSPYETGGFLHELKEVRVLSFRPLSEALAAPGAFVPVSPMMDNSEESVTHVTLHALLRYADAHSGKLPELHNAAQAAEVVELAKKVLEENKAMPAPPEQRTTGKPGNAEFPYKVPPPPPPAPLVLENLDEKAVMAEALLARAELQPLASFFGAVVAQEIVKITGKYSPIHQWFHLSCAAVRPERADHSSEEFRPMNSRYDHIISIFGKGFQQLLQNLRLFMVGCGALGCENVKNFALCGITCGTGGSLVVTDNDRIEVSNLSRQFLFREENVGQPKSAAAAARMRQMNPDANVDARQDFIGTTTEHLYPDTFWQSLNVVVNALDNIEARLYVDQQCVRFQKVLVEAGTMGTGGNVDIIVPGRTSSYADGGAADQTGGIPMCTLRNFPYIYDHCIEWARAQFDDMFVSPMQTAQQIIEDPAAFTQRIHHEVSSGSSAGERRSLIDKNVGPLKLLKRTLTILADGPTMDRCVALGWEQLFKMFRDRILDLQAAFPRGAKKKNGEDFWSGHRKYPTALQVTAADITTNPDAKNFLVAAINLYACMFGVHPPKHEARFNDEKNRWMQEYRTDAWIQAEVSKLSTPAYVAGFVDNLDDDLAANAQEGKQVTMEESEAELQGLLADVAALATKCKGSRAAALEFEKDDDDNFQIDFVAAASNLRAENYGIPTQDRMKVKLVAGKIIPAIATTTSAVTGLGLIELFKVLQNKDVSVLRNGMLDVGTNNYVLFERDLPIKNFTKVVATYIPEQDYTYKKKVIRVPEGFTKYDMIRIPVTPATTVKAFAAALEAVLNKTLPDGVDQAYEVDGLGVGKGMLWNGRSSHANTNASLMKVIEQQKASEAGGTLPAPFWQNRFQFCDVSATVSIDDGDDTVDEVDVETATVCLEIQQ
# [4] = biological target: AMP-activated protein kinase, AMPK (Homo sapiens) (UniProt P54646+O43741+P54619+Q9UGJ0+Q9Y478+Q13131+Q9UGI9); experiment: AMP-dependent Kinase enzyme assay. An in vitro enzyme assay that detects ADP turnover that is directly proportional to AMPK activity. This uses naive AMPK that is activated during the assay with MK-8722; format: functional; parameters: scale not given: direction of the effect not stated beside the values; details: 30 µM
# [5] = biological target: Sialic acid-binding Ig-like lectin 9 (Homo sapiens) (UniProt Q9Y336); experiment: Hs-Siglec9 ALPHAscreen SOP 20170721; parameters: scale not given: direction of the effect not stated beside the values; details: 10 µM
# Trypanosoma cruzi = experiment: Trypanosoma cruzi phosphomannomutase and mannose-1-phosphate guanylyltransferase assay; format: functional; parameters: scale not given: direction of the effect not stated beside the values; details: 10 µM
# [6] = biological target: T3, Arginase-2, mitochondrial (Homo sapiens) (UniProt P78540); experiment: in vitro enzyme assay to detect the production of urea directly proportional to the activity of Arginase II; format: functional; parameters: scale not given: in the data most compounds retested in dose-response had high values; details: 33.3 µM
# T3 sequence (whole entry): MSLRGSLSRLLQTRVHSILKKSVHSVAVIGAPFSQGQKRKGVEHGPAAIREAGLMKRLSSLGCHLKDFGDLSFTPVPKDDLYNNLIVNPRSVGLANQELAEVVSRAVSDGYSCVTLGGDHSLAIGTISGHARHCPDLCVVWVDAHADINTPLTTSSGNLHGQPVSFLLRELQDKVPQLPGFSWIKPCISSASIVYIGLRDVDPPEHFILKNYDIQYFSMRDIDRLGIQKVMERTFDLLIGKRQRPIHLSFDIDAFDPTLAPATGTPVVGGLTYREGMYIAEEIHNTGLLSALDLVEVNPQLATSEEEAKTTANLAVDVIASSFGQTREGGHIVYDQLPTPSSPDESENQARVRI
# [7] = biological target: T4, Proteasome subunit beta (Trypanosoma cruzi) (UniProt O96673); experiment: Trypanosoma cruzi proteasome chymotrypsin-like activity (TcProtChymo) assay.; format: functional; parameters: scale not given: in the data most compounds retested in dose-response had high values; details: 9.37 µM
# T4 sequence (whole entry): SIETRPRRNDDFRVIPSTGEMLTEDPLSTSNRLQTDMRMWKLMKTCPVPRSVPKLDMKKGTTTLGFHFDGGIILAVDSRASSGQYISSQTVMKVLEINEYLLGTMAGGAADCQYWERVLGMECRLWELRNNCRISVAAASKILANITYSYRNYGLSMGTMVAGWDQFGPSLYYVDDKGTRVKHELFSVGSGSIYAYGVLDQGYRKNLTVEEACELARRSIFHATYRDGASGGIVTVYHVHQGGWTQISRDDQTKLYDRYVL
# Homo sapiens = species: Homo sapiens; experiment: To identify inhibition of the IFN signalling (Jak-Stat) pathway via expression of an eGFP reporter gene under the control of an IFN-stimulated response element (ISRE) containing MxA promoter.; format: functional; parameters: scale not given: direction of the effect not stated beside the values; details: 30 µM
# [8] = biological target: T5, Tyrosyl-tRNA synthetase, putative (Trypanosoma cruzi (strain CL Brener)) (UniProt Q4DSP6); experiment: Trypanosoma cruzi tyrosyl tRNA synthetase (TcYRS) _High Tyrosine SOP; format: functional; parameters: scale not given: in the data most compounds retested in dose-response had high values; details: 30 µM
# T5 sequence (whole entry): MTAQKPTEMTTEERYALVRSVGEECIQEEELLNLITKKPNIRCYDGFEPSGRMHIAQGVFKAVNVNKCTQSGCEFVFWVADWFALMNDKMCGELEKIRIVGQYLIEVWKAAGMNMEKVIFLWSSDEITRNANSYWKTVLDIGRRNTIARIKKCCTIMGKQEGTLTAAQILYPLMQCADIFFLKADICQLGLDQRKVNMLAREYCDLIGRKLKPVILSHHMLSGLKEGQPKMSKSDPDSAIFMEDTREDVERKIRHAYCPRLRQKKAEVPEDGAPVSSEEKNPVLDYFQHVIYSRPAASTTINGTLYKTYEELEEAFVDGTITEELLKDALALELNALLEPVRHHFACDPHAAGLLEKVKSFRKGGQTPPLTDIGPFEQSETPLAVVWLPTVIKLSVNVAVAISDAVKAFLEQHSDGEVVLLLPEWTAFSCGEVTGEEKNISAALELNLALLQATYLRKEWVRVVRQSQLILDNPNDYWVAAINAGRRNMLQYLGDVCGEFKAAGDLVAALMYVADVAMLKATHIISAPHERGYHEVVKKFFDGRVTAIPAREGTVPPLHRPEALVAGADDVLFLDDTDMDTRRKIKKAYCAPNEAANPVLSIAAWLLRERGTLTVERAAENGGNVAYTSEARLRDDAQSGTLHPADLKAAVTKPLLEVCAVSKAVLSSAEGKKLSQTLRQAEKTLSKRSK
# [9] = biological target: T5, Tyrosyl-tRNA synthetase, putative (Trypanosoma cruzi (strain CL Brener)); experiment: Trypanosoma cruzi tyrosyl tRNA synthetase (TcYRS) SOP; format: functional; parameters: scale not given: direction of the effect not stated beside the values; details: 30 µM
# [10] = biological target: Chromo domain-containing protein 1 (Saccharomyces cerevisiae (strain ATCC 204508 / S288c) (Baker's yeast)) (UniProt P32657); experiment: ScCHD-1 Enzyme Inhibition Assay; format: functional; parameters: scale not given: in the data most compounds retested in dose-response had high values; details: 30 µM
# Sequence of Chromo domain-containing protein 1 (Saccharomyces cerevisiae (strain ATCC 204508 / S288c) (Baker's yeast)) (P32657 whole entry, the tested form may be a part): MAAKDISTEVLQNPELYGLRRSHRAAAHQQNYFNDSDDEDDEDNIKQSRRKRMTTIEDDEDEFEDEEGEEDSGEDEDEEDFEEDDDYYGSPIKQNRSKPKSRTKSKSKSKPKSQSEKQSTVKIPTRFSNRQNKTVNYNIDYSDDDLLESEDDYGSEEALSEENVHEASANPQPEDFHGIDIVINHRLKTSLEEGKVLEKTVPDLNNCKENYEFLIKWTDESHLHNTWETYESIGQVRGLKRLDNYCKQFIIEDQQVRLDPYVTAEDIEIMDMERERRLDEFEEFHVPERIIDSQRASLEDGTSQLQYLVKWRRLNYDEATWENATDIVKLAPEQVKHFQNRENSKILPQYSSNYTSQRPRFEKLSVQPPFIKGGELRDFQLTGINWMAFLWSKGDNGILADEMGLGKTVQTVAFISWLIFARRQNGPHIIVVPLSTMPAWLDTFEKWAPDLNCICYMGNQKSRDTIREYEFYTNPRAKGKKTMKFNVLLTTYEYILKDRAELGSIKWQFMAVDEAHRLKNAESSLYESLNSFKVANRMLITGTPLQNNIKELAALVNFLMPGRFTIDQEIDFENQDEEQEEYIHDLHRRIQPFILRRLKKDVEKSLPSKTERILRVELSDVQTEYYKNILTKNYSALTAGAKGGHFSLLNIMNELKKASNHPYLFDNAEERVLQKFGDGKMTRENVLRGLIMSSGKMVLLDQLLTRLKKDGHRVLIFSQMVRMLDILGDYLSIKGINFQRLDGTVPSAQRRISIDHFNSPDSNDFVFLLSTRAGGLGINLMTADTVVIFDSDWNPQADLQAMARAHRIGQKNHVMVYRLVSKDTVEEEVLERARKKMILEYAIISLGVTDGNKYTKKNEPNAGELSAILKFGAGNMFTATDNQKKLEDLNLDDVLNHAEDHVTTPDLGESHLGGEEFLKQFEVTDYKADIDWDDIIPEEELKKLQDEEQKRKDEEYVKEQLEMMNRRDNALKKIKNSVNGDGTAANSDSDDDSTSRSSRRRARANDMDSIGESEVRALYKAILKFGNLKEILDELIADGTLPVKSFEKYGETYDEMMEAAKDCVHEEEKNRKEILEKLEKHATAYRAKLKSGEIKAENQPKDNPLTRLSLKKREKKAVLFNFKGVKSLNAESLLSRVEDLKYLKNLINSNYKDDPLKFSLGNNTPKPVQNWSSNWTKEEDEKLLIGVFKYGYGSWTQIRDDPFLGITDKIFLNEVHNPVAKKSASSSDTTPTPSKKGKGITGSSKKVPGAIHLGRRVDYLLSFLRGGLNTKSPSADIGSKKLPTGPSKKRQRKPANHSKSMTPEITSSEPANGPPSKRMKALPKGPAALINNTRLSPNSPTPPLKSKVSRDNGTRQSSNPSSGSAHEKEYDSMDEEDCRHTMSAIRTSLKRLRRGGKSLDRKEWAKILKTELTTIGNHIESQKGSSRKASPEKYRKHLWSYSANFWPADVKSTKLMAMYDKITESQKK
# Sequence of Sialic acid-binding Ig-like lectin 9 (Homo sapiens) (Q9Y336 whole entry): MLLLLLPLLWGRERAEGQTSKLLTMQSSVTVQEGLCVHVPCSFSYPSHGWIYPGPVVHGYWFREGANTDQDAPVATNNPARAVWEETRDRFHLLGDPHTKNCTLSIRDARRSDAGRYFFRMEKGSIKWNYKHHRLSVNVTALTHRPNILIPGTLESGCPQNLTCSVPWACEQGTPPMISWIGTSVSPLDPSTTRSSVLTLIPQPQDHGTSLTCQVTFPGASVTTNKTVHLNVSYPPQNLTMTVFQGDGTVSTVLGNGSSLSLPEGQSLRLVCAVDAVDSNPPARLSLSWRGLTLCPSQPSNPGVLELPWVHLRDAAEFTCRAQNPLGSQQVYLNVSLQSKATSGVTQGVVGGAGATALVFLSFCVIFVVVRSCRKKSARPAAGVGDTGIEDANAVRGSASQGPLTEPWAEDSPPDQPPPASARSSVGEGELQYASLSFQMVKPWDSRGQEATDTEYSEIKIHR
# Sequence of Protein translocase subunit SecA (Escherichia coli (strain K12)) (P10408 whole entry): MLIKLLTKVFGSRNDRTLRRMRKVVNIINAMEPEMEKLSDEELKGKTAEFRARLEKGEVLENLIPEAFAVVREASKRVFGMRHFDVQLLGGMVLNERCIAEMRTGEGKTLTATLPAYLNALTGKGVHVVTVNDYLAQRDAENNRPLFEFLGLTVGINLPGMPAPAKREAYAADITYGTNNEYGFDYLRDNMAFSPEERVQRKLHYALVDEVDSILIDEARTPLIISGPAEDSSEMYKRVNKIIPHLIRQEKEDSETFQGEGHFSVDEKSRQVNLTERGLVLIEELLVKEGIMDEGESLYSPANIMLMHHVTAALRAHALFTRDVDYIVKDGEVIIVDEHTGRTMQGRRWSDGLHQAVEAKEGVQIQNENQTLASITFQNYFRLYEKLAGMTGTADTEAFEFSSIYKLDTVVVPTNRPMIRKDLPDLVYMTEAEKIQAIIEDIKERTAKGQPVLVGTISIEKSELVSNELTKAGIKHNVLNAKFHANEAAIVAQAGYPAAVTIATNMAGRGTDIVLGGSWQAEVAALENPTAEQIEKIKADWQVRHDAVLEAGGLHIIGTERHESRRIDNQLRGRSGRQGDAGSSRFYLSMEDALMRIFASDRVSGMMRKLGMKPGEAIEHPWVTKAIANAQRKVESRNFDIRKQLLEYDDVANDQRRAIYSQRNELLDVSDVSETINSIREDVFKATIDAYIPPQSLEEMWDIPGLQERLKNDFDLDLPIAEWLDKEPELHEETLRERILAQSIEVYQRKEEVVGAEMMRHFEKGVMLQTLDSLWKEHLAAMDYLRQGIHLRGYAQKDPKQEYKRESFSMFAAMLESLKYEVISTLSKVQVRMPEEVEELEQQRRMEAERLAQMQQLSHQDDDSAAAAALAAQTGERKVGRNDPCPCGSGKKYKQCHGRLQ
smiles,measurement,setting,value
O=C(CC1=CCCCC1)NCCc1csc(N2CCCC2)n1,PXC50,"[1]; BOTTOM 3.701535951, HILLSLOPE 1.30756587, MAX_EFFECT 71.01449275, TOP 100.0",4.26
same,PXC50,"[1]; BOTTOM -1.141810122, HILLSLOPE 1.921557011, MAX_EFFECT 84.15841584, TOP 100.0",4.32
same,PXC50,[1]; MAX_EFFECT 3.162055336,< 4
same,PXC50,[1]; MAX_EFFECT 8.571428571,< 4
same,PXC50,[1]; MAX_EFFECT 50.53763441,< 4
same,Percent Effect,[2],-6.52%
same,Percent Effect,[3],-5.33%
same,Percent Effect,[4],-0.418%
same,Percent Effect,[5],8.91%
same,Percent Effect,Trypanosoma cruzi,15.9%
same,Percent Effect,[6],-1.56%
same,Percent Effect,[7],25.3%
same,Percent Effect,Homo sapiens,-20.2%
same,Percent Effect,[8],23.5%
same,Percent Effect,[9],8.64%
same,Percent Effect,[10],33%
COC1CCCC(Nc2nc(Nc3ccc(F)c(F)c3)nc3c2cnn3C)C1 (configuration not stated),PXC50,"[1]; BOTTOM 3.912528548, HILLSLOPE 1.076870083, MAX_EFFECT 68.97196262, TOP 71.78159337",5.18
same,PXC50,"[1]; BOTTOM 5.265177704, HILLSLOPE 1.728535848, MAX_EFFECT 54.8245614, TOP 53.52484427",5.16
same,PXC50,"[1]; BOTTOM 8.334941311, HILLSLOPE 1.334767366, MAX_EFFECT 54.01869159, TOP 53.22848094",5.23
same,PXC50,"[1]; BOTTOM -8.876719942, HILLSLOPE 0.681128814, MAX_EFFECT 53.21888412, TOP 100.0",4.53
same,PXC50,[1]; MAX_EFFECT 40.38004751,< 4
same,PXC50,[1]; MAX_EFFECT 46.81933842,< 4
Cc1cc(C)n(CCCn2cncc2-c2ccc3c(c2)CC(C)N3C)n1 (configuration not stated),PXC50,"[1]; BOTTOM 4.401789899, HILLSLOPE 1.374668367, MAX_EFFECT 53.02013423, TOP 100.0",4.02
same,PXC50,"[1]; BOTTOM 5.049738187, HILLSLOPE 0.795238386, MAX_EFFECT 63.88888889, TOP 100.0",4.3
same,PXC50,"[1]; BOTTOM 6.889933183, HILLSLOPE 1.019311149, MAX_EFFECT 71.9237435, TOP 100.0",4.34
same,PXC50,[1]; MAX_EFFECT 6.666666667,< 4
same,PXC50,[1]; MAX_EFFECT 21.73913043,< 4
